GALK inhibitor: blocks human galactokinase activity; AID 1868; Purified GALK, Kinase-Glo residual ATP luminescence; P51570; Potency, µM (series often up to 57.5 µM), actives largely listed as inhibitors; actives 0.007% (n = 270,000)
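Human GALK (5 nM) with 35 uM ATP and 100 uM galactose in 20 mM HEPES pH 8.0, 5 mM MgCl2, 60 mM NaCl, 1 mM DTT, 0.01% BSA. After 1 h at room temperature, leftover ATP was read by Kinase-Glo Plus luminescence.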
PKM2 act: PKM2 (human) enzyme activation. P14618. Potency, µM (titrated, usually from 57.5 µM), hits mostly activators. purified PKM2, Kinase-Glo ATP luminescence, activation; response scale: 0% is enzyme alone, no compound. AID 1631. actives 0.34% (n = 260,000); note: nearly all actives have a fitted effect of over 55% in size
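Purified hPK-M2 (>95%) run at intermediate activity with 0.1 mM ADP and 0.5 mM PEP in 50 mM imidazole pH 7.2, KCl, MgCl2; 1 h room temperature. ATP formed read by Kinase-Glo luminescence; normalized to uninhibited and no-enzyme controls.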
Anesthetic bind: candidate novel general anesthetic via apoferritin binding; P02791; apoferritin/1-aminoanthracene competitive binding, fluorescence; Potency, µM (series often up to 77.5 µM), usual class: inhibitors; actives 0.074% (n = 350,000); AID 485281; note: nearly all actives have a fitted effect of over 20% in size
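In PBS, apoferritin at 10 uM is loaded with 1-AMA from a 50% saturated solution. After 10 min of compound exposure at ambient temperature, reduced 535 nm fluorescence indicates probe displacement.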
TrxR1 substrate: substrates of rat thioredoxin reductase 1; O89049; purified TrxR1 substrate turnover, NADPH consumption readout; Potency, µM (titrated, usually from 114 µM); actives 0.01% (n = 390,000); note: nearly all actives have a fitted effect of over 50% in size
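Rat TrxR1, dispensed at 90 nM, was prereduced with 400 uM NADPH (final) for 5 min at ~22 deg C, then incubated with compound 15 min before 400 uM selenite. A first-read NADPH fluorescence drop versus no-compound background flagged substrates.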
mIDH1 inhibitor: human IDH1 R132H inhibition; actives 0.093% (n = 390,000); IDH1-R132H enzyme, NADPH consumption, diaphorase/resazurin fluorescence; Potency, µM (titrated, usually from 76.6 µM), actives largely listed as inhibitors; note: nearly all actives have a fitted effect of over 65% in size
Target sequence (O75874 whole entry R132H, stated change not applied): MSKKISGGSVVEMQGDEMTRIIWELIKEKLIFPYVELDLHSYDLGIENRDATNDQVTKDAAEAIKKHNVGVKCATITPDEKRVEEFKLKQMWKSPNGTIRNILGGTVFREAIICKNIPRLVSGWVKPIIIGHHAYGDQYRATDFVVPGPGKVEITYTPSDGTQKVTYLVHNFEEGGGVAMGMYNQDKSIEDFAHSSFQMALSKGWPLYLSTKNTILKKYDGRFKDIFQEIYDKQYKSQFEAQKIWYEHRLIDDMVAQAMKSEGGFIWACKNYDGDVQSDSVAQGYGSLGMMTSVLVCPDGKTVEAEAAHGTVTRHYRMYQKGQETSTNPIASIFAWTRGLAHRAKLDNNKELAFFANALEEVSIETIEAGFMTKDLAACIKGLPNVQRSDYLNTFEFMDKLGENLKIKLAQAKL
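IDH1-R132H (0.5 ug/mL dispensed) in pH 7.5 Tris buffer was preincubated 30 min with compound, then given a substrate mix of 0.016 mM NADPH and 2 mM alpha-KG for 80 min at room temperature; remaining NADPH was read by diaphorase/resazurin fluorescence.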
TrxR1 inh: rat TrxR1 inhibition; O89049; recombinant rTrxR1, NADPH fluorescence consumption, selenite substrate; Potency, µM (highest dose often 114 µM), hits mostly inhibitors; actives 1% (n = 390,000); AID 588453; note: nearly all actives have a fitted effect of over 65% in size
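Rat TrxR1 (90 nM in the dispensed reagent) was pre-reduced with 400 uM NADPH for 5 min at room temperature, then incubated with compound for 15 min. After 400 uM selenite was added, NADPH fluorescence (Ex 340/Em 450 nm) was followed for 8 min.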
Resorufin autofl: counter-screen for mutant IDH1 inhibitors: fluorescence interference | shares compounds with mIDH1 inhibitor | Resorufin detection reagent fluorescence interference, cell-free | inhibition of signal, % at 51.2 µM | 750 tested, under 10 active | AID 623980
IDH1 WT: selectivity of mutant IDH1 inhibitors: human wild-type IDH1; WT IDH1 enzyme, NADPH diaphorase/resazurin fluorescence; shares compounds with mIDH1 inhibitor; AID 623995; actives 9% (n = 750); Potency, µM (titrated, usually from 115 µM), usual class: inhibitors; note: nearly all actives have a fitted effect of over 55% in size
Target sequence (O75874 whole entry, looked up): as the sequence (O75874 whole entry R132H, stated change not applied) above, with H132R counted along it
mIDH1 confirm: inhibits human mutant IDH1 enzyme in cherrypick confirmation. shares compounds with mIDH1 inhibitor. IDH1 R132H enzyme, NADPH diaphorase/resazurin fluorescence. Potency, µM (doses to about 76.6 µM), actives largely listed as inhibitors. actives 83% (n = 750). AID 624002; note: nearly all actives have a fitted effect of over 50% in size
Large screens that a line does not name were inactive (follow-up assays come after a bar, where shown). A selection: hits, their analogues and other compounds. The true share with any hit is near 1.3%. Calls come from the whole dose curve; as a rule, active = well fitted curve in the direction sought with a large enough effect; inconclusive = small, poorly fitted or top-dose-only effect, or another doubt; inactive = no such curve, though single readings can be large; an effect the other way counts as inactive or inconclusive.

CCOc1ccc(C2c3c(-c4ccccc4O)n[nH]c3C(=O)N2Cc2ccncc2)cc1 (stereo unspecified)	mIDH1 inhibitor inconclusive (no result: GALK inhibitor, PKM2 act) | Resorufin autofl inactive | IDH1 WT inactive | mIDH1 confirm 40µM
O=c1[nH]c(O)c(/C=C2/C=CC(c3cc(Cl)ccc3Cl)=N2)c(=O)[nH]1	mIDH1 inhibitor 29µM | Resorufin autofl inactive | IDH1 WT 45µM | mIDH1 confirm 11µM
COc1ccc(/C=C2\C(=O)NC(=S)N(C)C2=O)cc1C	TrxR1 inh inconclusive
Cn1ncc2c(NCc3ccco3)ncnc21	TrxR1 inh inconclusive (no result: GALK inhibitor, PKM2 act, Anesthetic bind, mIDH1 inhibitor)
CCc1cccc(C)c1N(C(=O)CCl)C(C)COC (stereo unspecified)	none (no result: GALK inhibitor, PKM2 act, TrxR1 substrate, mIDH1 inhibitor, TrxR1 inh)
CC(=O)CC(c1ccccc1)c1c(O)c2cccc(O)c2oc1=O (stereo unspecified)	none (no result: GALK inhibitor, PKM2 act, TrxR1 substrate, mIDH1 inhibitor, TrxR1 inh)
O=C(O)CSCC(=O)N(Cc1ccccc1)c1nc(-c2ccccc2)c(-c2ccccc2)s1	mIDH1 inhibitor inconclusive | Resorufin autofl inactive | IDH1 WT inactive | mIDH1 confirm 40µM
CN1C(=O)/C(=C\c2ccc(N3CCCCC3)o2)C(=O)NC1=S	none
CC(C)CN(CC(C)C)c1ccc(C=C2C(=O)NC(=S)NC2=O)cc1[N+](=O)[O-]	Anesthetic bind inconclusive, mIDH1 inhibitor inconclusive, TrxR1 inh 2.5µM | Resorufin autofl inactive | IDH1 WT inactive | mIDH1 confirm 40µM
Cn1c(=O)c2c(-c3ccccc3)n3c(c2n(C)c1=O)C(c1cc(Cl)ccc1O)Nc1ccccc1-3 (stereo unspecified)	mIDH1 inhibitor 40µM (no result: GALK inhibitor, PKM2 act) | Resorufin autofl inactive | IDH1 WT inactive | mIDH1 confirm 14µM
COC(=O)C1=C(C)NC(=S)NC1c1ccc(N(CCCl)CCCl)cc1Cl (stereo unspecified)	mIDH1 inhibitor inconclusive (no result: GALK inhibitor, PKM2 act, Anesthetic bind) | Resorufin autofl inactive | IDH1 WT inactive | mIDH1 confirm 11µM
COc1ccc(-c2c3c(=O)n(C)c(=O)n(C)c3c3n2-c2ccccc2NC3c2ccccc2OC)cc1 (stereo unspecified)	mIDH1 inhibitor 45µM (no result: GALK inhibitor, PKM2 act) | Resorufin autofl inactive | IDH1 WT inactive | mIDH1 confirm 6.3µM
CCN1C(=O)/C(=C\c2ccc([N+](=O)[O-])s2)C(=O)NC1=S	none (no result: TrxR1 substrate, mIDH1 inhibitor, TrxR1 inh)
